In the supplement of paper PMC10849652:
About 7,900 targets were measured; listed, in parts, are those with a hit and a random draw of the rest. About 0.6% of all pairs of compound and target were hits.

Assays:
Assay in all cases: log2 fold change, soluble protein after heating vs DMSO (PISA); higher = thermal stabilisation; K562 cells, 10 uM, 30 min; active = over 0.2 and 3.5 SD of the protein, either way, in both replicates (recomputed)
[1] = compound: CC1=C(C=C(C=C1)NC(=O)C2=CC(=CC=C2)C(C)(C)C#N)NC3=CC4=C(C=C3)N=CN(C4=O)C
Summary of the method: (§1)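 Aliquots of K562 cells (2×10^6 cells/mL) treated with 10 μM compound for 30 min were heated for 3 min over 48°C-58°C. After pooling and extraction in PBS with 0.5% NP-40 at 4°C, soluble protein from a 21,000xg, 90 min spin was quantified by TMTpro 16plex LC-MS/MS with channel sums equalised. Thermal stability is expressed against control samples, from duplicates, as a log2 fold change.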

[2] = compound: CC1=C(C=C(C=C1)NC(=O)C2=CC(=CC=C2)N(C)C)NC(=O)C3=CC=C(C=C3)O
Summary of the method: as §1

[3] = compound: CC1=CC=C(C=C1)SC2=C3C=C(SC3=CN=C2)C(=O)N
Summary of the method: as §1

[4] = compound: CC1=NC(=CC=C1)C2=C(N=C(N2)C(C)(C)C)C3=CC4=NC=CN=C4C=C3
Summary of the method: as §1

Nexturastat A = compound: CCCCN(Cc1ccc(C(=O)NO)cc1)C(=O)Nc1ccccc1 [Nexturastat A]
Summary of the method: as §1

vemurafenib = compound: CCCS(=O)(=O)Nc1ccc(F)c(C(=O)c2c[nH]c3ncc(-c4ccc(Cl)cc4)cc23)c1F [vemurafenib]
Summary of the method: as §1

[5] = compound: CCCS(=O)(=O)Nc1ccc(F)c(C(=O)c2c[nH]c3ncc(Cl)cc23)c1F
Summary of the method: as §1

[6] = compound: CCCc1cc(C)[nH]c(=O)c1CNC(=O)c1cc(-c2ccnc(N3CCN(C)CC3)c2)cc2c1cnn2C(C)C
Summary of the method: as §1

givinostat = compound: CCN(CC)Cc1ccc2cc(COC(=O)Nc3ccc(C(=O)NO)cc3)ccc2c1 [givinostat]
Summary of the method: as §1

barasertib = compound: CCN(CCCOc1ccc2c(Nc3cc(CC(=O)Nc4cccc(F)c4)[nH]n3)ncnc2c1)CCOP(=O)(O)O [barasertib]
Summary of the method: as §1

Measured: log2 fold change

FAM50A (UniProt Q14320)
inactive: [1] 0.041 | [2] -0.059 | [3] 0.019 | [4] 0.057 | Nexturastat A -0.069 | vemurafenib 0.049 | [5] 0.035 | [6] 0.014 | givinostat 0.102 | barasertib 0.026

DNAAF2 (UniProt Q9NVR5)
inactive: [1] -0.037 | [2] -0.043 | [3] -0.046 | [4] -0.038 | Nexturastat A -0.034 | vemurafenib 0.043 | [5] -0.038 | [6] -0.065 | givinostat 0 | barasertib -0.009

DCTPP1 (UniProt Q9H773)
Sequence of UniProt Q9H773 (Q9H773 whole entry, looked up): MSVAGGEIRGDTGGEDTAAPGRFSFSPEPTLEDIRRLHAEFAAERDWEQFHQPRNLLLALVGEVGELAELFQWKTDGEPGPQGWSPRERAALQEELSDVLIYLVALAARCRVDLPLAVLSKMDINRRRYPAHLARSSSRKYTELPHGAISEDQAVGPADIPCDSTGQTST
inactive: [1] 0.003 | [2] -0.078 | [3] 0.009 | [4] 0.008 | Nexturastat A 0.067 | vemurafenib 0.126 | [5] -0.043 | [6] -0.009 | givinostat -0.019 | barasertib 0.059

EXOC5 (UniProt O00471)
inactive: [1] 0.006 | [2] -0.022 | [3] -0.007 | [4] 0.056 | Nexturastat A 0.017 | vemurafenib 0.046 | [5] 0.08 | [6] -0.028 | givinostat 0.118 | barasertib 0.031

EEF1D isoform 2 (UniProt P29692)
inactive: [1] 0.039 | [2] -0.034 | [3] -0.012 | [4] -0.003 | Nexturastat A 0.029 | vemurafenib -0.044 | [5] 0.049 | [6] -0.004 | givinostat 0.038 | barasertib 0.02

EIF4E isoform 2 (UniProt P06730)
inactive: [1] 0.044 | [2] -0.035 | [3] 0.008 | [4] 0.02 | Nexturastat A -0.078 | vemurafenib 0.078 | [5] 0.109 | [6] -0.086 | givinostat 0.012 | barasertib -0.07

DAB2 (UniProt P98082)
Sequence of UniProt P98082 (P98082 whole entry, looked up): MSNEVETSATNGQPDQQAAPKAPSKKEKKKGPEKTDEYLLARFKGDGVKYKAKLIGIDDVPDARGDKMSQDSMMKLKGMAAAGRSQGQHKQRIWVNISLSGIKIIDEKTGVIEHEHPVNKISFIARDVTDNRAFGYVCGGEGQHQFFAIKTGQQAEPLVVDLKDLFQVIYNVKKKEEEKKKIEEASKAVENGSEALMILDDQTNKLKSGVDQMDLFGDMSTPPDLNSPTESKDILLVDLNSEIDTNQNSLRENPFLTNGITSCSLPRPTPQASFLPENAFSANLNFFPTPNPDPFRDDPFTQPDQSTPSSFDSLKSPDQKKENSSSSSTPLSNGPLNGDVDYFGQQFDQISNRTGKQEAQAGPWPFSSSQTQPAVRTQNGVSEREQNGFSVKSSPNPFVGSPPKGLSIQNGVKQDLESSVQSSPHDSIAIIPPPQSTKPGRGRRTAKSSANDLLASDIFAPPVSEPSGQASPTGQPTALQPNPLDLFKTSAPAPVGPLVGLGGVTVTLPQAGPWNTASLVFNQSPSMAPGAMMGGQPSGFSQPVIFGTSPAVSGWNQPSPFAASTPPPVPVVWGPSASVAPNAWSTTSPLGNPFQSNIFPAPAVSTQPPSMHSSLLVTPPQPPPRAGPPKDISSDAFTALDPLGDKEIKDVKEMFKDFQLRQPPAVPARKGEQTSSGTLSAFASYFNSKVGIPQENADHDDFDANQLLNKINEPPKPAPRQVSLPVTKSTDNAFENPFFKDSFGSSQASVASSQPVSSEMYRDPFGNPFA
inactive: [1] 0.016 | [2] 0.015 | [3] -0.03 | [4] -0.046 | Nexturastat A 0.058 | vemurafenib -0.033 | [5] 0.064 | [6] 0.036 | givinostat 0.109 | barasertib 0.072

DNAJB12 (UniProt Q9NXW2)
Sequence of UniProt Q9NXW2 (Q9NXW2 whole entry, looked up): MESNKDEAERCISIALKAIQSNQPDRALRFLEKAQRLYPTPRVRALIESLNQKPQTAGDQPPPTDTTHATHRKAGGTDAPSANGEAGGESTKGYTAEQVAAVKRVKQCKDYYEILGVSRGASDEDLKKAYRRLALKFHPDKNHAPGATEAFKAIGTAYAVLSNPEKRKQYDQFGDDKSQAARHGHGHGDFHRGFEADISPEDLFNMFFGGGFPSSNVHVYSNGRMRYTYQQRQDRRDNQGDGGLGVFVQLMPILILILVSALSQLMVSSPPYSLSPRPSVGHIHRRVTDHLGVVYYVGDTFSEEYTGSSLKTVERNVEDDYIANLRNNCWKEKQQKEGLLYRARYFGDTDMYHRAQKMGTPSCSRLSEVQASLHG
inactive: [1] -0.071 | [2] -0.017 | [3] -0.002 | [4] 0.017 | Nexturastat A 0.044 | vemurafenib 0.008 | [5] 0.008 | [6] -0.069 | givinostat 0.06 | barasertib -0.001

CUTA isoform 2 (UniProt O60888)
Sequence of UniProt O60888 (O60888 whole entry, looked up): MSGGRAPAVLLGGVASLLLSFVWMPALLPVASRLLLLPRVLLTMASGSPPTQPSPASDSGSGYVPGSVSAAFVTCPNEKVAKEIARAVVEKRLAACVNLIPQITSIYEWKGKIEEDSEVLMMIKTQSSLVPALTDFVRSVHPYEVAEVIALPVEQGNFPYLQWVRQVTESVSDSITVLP
inactive: [1] -0.121 | [2] -0.011 | [3] 0.013 | [4] 0.044 | Nexturastat A 0.169 | vemurafenib 0 | [5] 0.044 | [6] 0.16 | givinostat -0.044 | barasertib 0.015

F5 (UniProt P12259)
inactive: [1] 0.056 | [2] 0.036 | [3] -0.027 | [4] 0.011 | Nexturastat A -0.04 | vemurafenib 0.066 | [5] -0.016 | [6] -0.036 | givinostat -0.01 | barasertib 0.034

DHPS (UniProt P49366)
Sequence of UniProt P49366 (P49366 whole entry, looked up): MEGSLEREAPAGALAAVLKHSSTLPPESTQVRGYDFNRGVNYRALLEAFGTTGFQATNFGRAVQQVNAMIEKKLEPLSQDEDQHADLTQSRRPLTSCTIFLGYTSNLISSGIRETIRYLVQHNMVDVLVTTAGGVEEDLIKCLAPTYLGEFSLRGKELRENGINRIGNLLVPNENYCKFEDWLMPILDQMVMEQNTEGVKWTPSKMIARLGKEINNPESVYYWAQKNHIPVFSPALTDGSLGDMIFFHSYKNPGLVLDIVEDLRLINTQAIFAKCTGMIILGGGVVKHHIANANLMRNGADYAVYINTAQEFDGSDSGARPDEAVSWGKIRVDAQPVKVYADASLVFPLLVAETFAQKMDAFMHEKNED
inactive: [1] -0.074 | [2] 0.016 | [3] 0.034 | [4] 0.161 | Nexturastat A -0.079 | vemurafenib 0.067 | [5] 0.008 | [6] -0.015 | givinostat -0.001 | barasertib 0.01

DBT (UniProt P11182)
inactive: [1] 0.001 | [2] -0.017 | [3] 0.01 | [4] -0.015 | Nexturastat A 0.024 | vemurafenib -0.011 | [5] 0.015 | [6] -0.042 | givinostat 0.005 | barasertib -0.033

EXOC6 (UniProt Q8TAG9)
inactive: [1] -0.054 | [2] -0.028 | [3] 0.104 | [4] 0.032 | Nexturastat A 0.133 | vemurafenib 0.104 | [5] 0.022 | [6] 0.009 | givinostat 0.075 | barasertib -0.018

EGLN1 (UniProt Q9GZT9)
inactive: [1] -0.14 | [2] 0.009 | [3] -0.013 | [4] 0.048 | Nexturastat A -0.096 | vemurafenib -0.007 | [5] 0.006 | [6] 0.017 | givinostat -0.191 | barasertib 0.066

ETNK1 (UniProt Q9HBU6)
Sequence of UniProt Q9HBU6 (Q9HBU6 whole entry, looked up): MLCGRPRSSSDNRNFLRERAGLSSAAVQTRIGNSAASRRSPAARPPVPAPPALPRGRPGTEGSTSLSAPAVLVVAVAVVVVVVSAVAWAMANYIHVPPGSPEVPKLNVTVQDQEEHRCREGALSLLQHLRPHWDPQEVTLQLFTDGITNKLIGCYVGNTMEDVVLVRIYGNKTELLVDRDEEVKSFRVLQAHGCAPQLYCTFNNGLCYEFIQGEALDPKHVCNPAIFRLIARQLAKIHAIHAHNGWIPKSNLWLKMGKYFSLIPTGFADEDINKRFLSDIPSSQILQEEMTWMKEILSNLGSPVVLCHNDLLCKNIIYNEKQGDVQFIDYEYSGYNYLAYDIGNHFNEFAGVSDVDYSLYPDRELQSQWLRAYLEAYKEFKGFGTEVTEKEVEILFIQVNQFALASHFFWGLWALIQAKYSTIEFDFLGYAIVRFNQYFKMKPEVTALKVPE
inactive: [1] 0.241 | [2] -0.054 | [3] 0.022 | [4] 0.02 | Nexturastat A -0.177 | vemurafenib 0.006 | [5] 0.172 | [6] -0.076 | givinostat 0.042 | barasertib 0.005

DHX40 (UniProt Q8IX18)
Sequence of UniProt Q8IX18 (Q8IX18 whole entry, looked up): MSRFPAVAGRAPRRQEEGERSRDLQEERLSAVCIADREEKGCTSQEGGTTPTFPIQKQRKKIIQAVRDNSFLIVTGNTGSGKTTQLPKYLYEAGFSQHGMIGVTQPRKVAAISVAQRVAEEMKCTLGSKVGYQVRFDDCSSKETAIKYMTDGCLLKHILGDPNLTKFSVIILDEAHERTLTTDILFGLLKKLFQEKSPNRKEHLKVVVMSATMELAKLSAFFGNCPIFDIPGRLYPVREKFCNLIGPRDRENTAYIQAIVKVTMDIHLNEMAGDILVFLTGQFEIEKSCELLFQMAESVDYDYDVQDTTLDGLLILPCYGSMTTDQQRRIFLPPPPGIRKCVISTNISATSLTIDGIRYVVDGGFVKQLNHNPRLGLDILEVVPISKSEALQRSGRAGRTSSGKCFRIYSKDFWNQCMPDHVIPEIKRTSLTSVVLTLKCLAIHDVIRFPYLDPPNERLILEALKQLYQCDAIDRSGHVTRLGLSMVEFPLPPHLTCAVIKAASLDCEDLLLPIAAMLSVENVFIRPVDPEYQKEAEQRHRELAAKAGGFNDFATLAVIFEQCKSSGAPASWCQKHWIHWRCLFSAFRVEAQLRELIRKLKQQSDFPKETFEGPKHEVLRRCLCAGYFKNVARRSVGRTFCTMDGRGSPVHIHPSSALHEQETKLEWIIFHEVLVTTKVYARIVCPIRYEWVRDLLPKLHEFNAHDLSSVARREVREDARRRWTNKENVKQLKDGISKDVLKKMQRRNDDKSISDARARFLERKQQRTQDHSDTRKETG
inactive: [1] 0.105 | [2] -0.047 | [3] 0.02 | [4] -0.027 | Nexturastat A 0.12 | vemurafenib 0 | [5] 0.043 | [6] 0.025 | givinostat 0.087 | barasertib -0.002

CTNNB1 (UniProt P35222)
inactive: [1] -0.118 | [2] -0.018 | [3] 0.09 | [4] -0.028 | Nexturastat A 0.172 | vemurafenib -0.22 | [5] -0.002 | [6] -0.134 | givinostat 0.129 | barasertib 0.04

DSN1 (UniProt Q9H410)
inactive: [1] -0.02 | [2] -0.096 | [3] -0.003 | [4] 0.021 | Nexturastat A 0.051 | vemurafenib 0.133 | [5] 0.022 | [6] 0.004 | givinostat 0.053 | barasertib 0.075

ELOVL5 isoform 2 (UniProt Q9NYP7)
inactive: [1] 0.079 | [2] 0.02 | [3] 0.002 | Nexturastat A -0.05 | vemurafenib 0.065 | [5] 0.03 | [6] -0.241 | givinostat -0.008 | barasertib 0.035

E2F4 (UniProt Q16254)
inactive: [1] 0.031 | [2] 0.011 | [3] 0.087 | [4] 0.079 | Nexturastat A 0.034 | vemurafenib -0.001 | [5] 0.02 | [6] 0.021 | givinostat 0.05 | barasertib 0.054

FAM118A (UniProt Q9NWS6)
inactive: [1] 0.057 | [2] 0.086 | [3] 0.101 | [4] -0.163 | Nexturastat A -0.031 | vemurafenib 0.182 | [5] 0.114 | [6] -0.016 | barasertib 0.112

EPHX2 (UniProt P34913)
Sequence of UniProt P34913 (P34913 whole entry, looked up): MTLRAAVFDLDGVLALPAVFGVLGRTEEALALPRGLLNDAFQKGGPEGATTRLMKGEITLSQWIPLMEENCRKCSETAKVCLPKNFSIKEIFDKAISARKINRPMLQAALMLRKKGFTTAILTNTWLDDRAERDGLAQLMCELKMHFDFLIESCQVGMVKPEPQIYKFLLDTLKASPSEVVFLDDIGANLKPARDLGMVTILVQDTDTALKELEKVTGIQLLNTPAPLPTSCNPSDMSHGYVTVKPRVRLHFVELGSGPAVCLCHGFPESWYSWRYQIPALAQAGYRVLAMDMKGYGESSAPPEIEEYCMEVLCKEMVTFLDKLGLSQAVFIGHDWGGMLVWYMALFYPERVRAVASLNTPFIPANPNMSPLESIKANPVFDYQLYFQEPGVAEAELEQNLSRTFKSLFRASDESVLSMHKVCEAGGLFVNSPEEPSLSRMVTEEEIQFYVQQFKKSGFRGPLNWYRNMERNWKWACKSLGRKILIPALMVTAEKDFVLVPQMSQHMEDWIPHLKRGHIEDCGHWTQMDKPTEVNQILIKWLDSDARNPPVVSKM
inactive: [1] 0.112 | [2] 0.129 | [3] 0.031 | [4] -0.017 | Nexturastat A 0.193 | vemurafenib -0.012 | [5] -0.025 | [6] -0.075 | givinostat -0.014 | barasertib -0.029

ELMO1 (UniProt Q92556)
Sequence of UniProt Q92556 (Q92556 whole entry, looked up): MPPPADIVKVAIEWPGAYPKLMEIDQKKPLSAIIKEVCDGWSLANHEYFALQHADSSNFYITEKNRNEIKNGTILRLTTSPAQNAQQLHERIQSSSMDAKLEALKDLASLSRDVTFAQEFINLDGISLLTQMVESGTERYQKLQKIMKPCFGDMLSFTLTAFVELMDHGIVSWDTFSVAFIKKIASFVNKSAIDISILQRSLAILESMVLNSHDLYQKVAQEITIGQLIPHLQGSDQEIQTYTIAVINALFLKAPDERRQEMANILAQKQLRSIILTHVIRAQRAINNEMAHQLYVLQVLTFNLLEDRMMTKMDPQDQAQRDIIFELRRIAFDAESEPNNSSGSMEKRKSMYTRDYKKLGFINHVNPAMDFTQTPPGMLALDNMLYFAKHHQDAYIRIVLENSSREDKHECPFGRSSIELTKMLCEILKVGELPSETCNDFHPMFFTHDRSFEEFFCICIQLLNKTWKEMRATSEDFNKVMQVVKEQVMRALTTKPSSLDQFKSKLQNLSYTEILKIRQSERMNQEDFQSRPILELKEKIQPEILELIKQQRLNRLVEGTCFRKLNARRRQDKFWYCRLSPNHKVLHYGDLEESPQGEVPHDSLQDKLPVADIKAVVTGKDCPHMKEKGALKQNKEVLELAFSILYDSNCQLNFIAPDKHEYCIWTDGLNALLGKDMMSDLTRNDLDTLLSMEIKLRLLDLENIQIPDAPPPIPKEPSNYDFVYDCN
inactive: [1] -0.075 | [2] -0.005 | [4] -0.074 | Nexturastat A -0.101 | vemurafenib -0.172 | [6] 0.218 | givinostat -0.043 | barasertib -0.105

EMD (UniProt P50402)
inactive: [1] -0.056 | [2] 0.011 | [3] -0.076 | [4] -0.04 | Nexturastat A 0.059 | vemurafenib -0.015 | [5] 0.021 | [6] -0.092 | givinostat 0.002 | barasertib 0.002

EFL1 (UniProt Q7Z2Z2)
inactive: [1] -0.025 | [2] 0.004 | [3] 0.016 | [4] 0.012 | Nexturastat A -0.11 | vemurafenib 0.04 | [5] 0.036 | [6] 0.008 | givinostat 0.004 | barasertib 0.05

DHRS1 (UniProt Q96LJ7)
inactive: [1] 0.357 | [2] -0.143 | [3] -0.166 | [4] -0.202 | Nexturastat A 0.096 | vemurafenib 0.29 | [5] -0.079 | [6] 0.088 | givinostat 0.068 | barasertib -0.05

EGR1 (UniProt P18146)
Sequence of UniProt P18146 (P18146 whole entry, looked up): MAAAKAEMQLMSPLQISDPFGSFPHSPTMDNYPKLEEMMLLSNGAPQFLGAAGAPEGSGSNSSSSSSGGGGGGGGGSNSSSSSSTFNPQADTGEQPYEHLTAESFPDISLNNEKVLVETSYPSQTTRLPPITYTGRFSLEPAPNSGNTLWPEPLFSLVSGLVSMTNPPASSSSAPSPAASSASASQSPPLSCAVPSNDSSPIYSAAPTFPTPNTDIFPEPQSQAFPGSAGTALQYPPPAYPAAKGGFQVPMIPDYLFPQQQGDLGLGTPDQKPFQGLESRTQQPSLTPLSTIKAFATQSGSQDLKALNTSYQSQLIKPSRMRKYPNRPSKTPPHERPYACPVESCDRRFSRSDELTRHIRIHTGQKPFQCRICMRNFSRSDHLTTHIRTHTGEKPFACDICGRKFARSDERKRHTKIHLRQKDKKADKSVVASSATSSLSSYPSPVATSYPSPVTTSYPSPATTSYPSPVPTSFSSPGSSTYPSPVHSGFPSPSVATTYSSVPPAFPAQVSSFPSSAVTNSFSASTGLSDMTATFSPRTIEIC
inactive: [1] -0.128 | [2] -0.024 | [3] -0.404 | Nexturastat A 0.53 | vemurafenib 0.305 | [5] -0.13 | [6] -0.027 | givinostat -0.06 | barasertib -0.048

DNM2 isoform 4 (UniProt P50570)
inactive: [1] 0.062 | [2] -0.001 | [4] 0.23 | Nexturastat A 0.089 | [6] -0.032 | givinostat 0.159 | barasertib 0.013
